Mcl1 Bid PPI – Mcl-1/Bid interaction inhibition; 220,000 compounds, 0.97% hits; AID 1021; Q07820; inhibition, % at 21.7 µM; TR-FRET Mcl-1/Bid-Dy647 peptide binding, 1536-well;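 active means compounds that cut the binding signal by more than half at the single screening dose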;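 further: His-tagged Mcl-1 with europium anti-His antibody binding Bid BH3 peptide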
Target sequence (Q07820 whole entry, looked up): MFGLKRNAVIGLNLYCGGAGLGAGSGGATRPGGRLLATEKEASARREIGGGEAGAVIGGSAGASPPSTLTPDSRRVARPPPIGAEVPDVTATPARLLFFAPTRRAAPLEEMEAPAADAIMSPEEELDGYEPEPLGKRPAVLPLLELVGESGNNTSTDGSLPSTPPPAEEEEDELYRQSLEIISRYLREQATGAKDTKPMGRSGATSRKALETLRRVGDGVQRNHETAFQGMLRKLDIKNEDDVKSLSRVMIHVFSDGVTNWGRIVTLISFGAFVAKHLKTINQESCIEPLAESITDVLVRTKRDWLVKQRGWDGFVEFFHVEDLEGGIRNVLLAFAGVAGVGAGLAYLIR
Mcl1-Noxa inh – Mcl-1/Noxa interaction inhibition | Q07820 | TR-FRET Mcl-1/Noxa peptide binding, 2 h | inhibition, % at 21.7 µM | 220,000 compounds, 1.5% hits | AID 1022;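 active means compounds that cut the protein-peptide binding signal by more than 50% relative to plate controls in a single-dose test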;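 further: His-tagged Mcl-1 with rhodamine Noxa BH3 peptide and terbium anti-His antibody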
MCL1-BIM inh – disrupts human MCL1 binding to BIM-BH3 peptide; Q07820; GST-MCL1 / FITC-Bim-BH3 fluorescence polarization; inhibition, % at 10.9 µM; 320,000 compounds, 0.68% hits; AID 2057;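 active means inhibition above the mean inhibition of all tested compounds plus 3 SD, set per campaign, cut at about 40% in these data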;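 further: higher means more loss of mP so more displacement of Bim peptide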
14-3-3 Bad inh – disrupts binding of bovine 14-3-3 zeta to phospho-Bad peptide. P63103. TR-FRET 14-3-3zeta/Dy647-pBad peptide displacement, 1 h. inhibition, % at 21.7 µM. 220,000 compounds, 0.71% hits;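 active means inhibition above about 70%, limit read from the data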
eIF4E-4G inh – eIF4E/eIF4G interaction inhibition in translation initiation; P63073+Q04637; TR-FRET eIF4E-eIF4GI(517-606) binding, 2 h; inhibition, % at 21.7 µM; 220,000 compounds, 0.37% hits;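 active means inhibition above about 30%, limit read from the data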
Bim-Mcl-1 – disrupts Bim peptide binding to human Mcl-1. Bead-based flow cytometry, Bim peptide-Mcl-1 binding. inhibition, % at 10 µM. 190,000 compounds, 0.1% hits. AID 1009; in the data active means inhibition above about 40%
BCLXL inh confirm – Bcl-xL (human) inhibition, MCL1 counter-screen confirmation; GST-Bcl-xL / FITC-Bim BH3 peptide FP binding; shares compounds with MCL1-BIM inh; inhibition, % at 10.9 µM; 1,700 compounds, 54% hits; AID 2166;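 active means inhibition above a cutoff equal to the mean inhibition of all tested compounds plus 3 SD, cut at about 30% in these data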
MCL1 BIM confirm – MCL1-BIM-BH3 interaction inhibition, confirmation; shares compounds with MCL1-BIM inh; inhibition, % at 10.9 µM; 1,700 compounds, 61% hits; GST-MCL1 / FITC-Bim-BH3 fluorescence polarization;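 active means inhibition above the average of all tested compounds plus 3 SD, cut at about 40% in these data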
Large screens that a line does not name were inactive (follow-up assays come after a bar, where shown); ! = a repeat was not active. Hits are enriched below; roughly 2.6% of the tested compounds scored in any of these assays.

COC(=O)CCC(=O)OC1(C)C(=O)C=C2C=C(C3CC3)N(c3ccc(CO)cc3)C=C2C1=O (configuration not stated)	MCL1-BIM inh 93.8 (no result: Mcl1 Bid PPI, Mcl1-Noxa inh, 14-3-3 Bad inh, eIF4E-4G inh, Bim-Mcl-1) | BCLXL inh confirm 46.1 | MCL1 BIM confirm 64.4
Cc1ccccc1C(=O)NC(=S)Nc1ccc(Cc2ccncc2)cc1	none
O=C(CSc1nnc(CNC(=O)c2ccco2)o1)Nc1ccccc1F	none (no result: Mcl1 Bid PPI, Mcl1-Noxa inh, 14-3-3 Bad inh, eIF4E-4G inh, Bim-Mcl-1)
Cc1ccc(C(=O)N2C(CC(=O)Nc3ccc(Cl)cc3)C(=O)NC3CCCCC32)cc1 (configuration not stated)	none
O=C(Nc1ccc([N+](=O)[O-])cc1)c1ccc(S(=O)(=O)N2CCCC2)cc1	MCL1-BIM inh 58 (no result: Mcl1 Bid PPI, Mcl1-Noxa inh, 14-3-3 Bad inh, eIF4E-4G inh, Bim-Mcl-1) | BCLXL inh confirm inactive | MCL1 BIM confirm inactive
Cc1ccc2[nH]c(C)c(/C=N/Nc3nc4ccccc4s3)c2c1	none
COc1cc(C(=O)OCCN2CCCCC2)ccc1O	none
COc1ccc(Cn2cc3c(-c4ccc(F)cc4)nnc-3c3cc(OC)c(OC)cc32)cc1	none
Oc1ccc(-c2cn3c(n2)SCC3)cc1O	Mcl1-Noxa inh 95, MCL1-BIM inh 60 | BCLXL inh confirm 30 | MCL1 BIM confirm 55
COc1cccc2c1C(=O)c1ccc3ccccc3c1C2=O	none
COc1cccc(C2C3CN(C)CC=C3C(C#N)=C(N)C2(C#N)C#N)c1OC (configuration not stated)	MCL1-BIM inh 135 | BCLXL inh confirm 77 | MCL1 BIM confirm 97
Cc1ccc(S(=O)(=O)N(C(=O)c2ccco2)c2cc3sc(=O)oc3c3ccccc23)cc1	MCL1-BIM inh 43.6 | BCLXL inh confirm inactive | MCL1 BIM confirm inactive
N=C(N)c1ccc(Cl)cc1	none
O=C(O)Cc1c[nH]c2cccc(O)c12	Mcl1-Noxa inh 80.9, MCL1-BIM inh 45.4 | BCLXL inh confirm inactive | MCL1 BIM confirm inactive
CCNC(=O)COC(=O)c1cc(-c2ccco2)nc2ccccc12	Mcl1-Noxa inh 81.4, MCL1-BIM inh 50.0 (no result: Bim-Mcl-1) | BCLXL inh confirm inactive | MCL1 BIM confirm 75.7
CCCn1c(/C=C/c2cc[n+](C)cc2)nc2ccccc21	MCL1-BIM inh 71.5 (no result: Mcl1 Bid PPI, Mcl1-Noxa inh, 14-3-3 Bad inh, eIF4E-4G inh, Bim-Mcl-1) | BCLXL inh confirm 52.5 | MCL1 BIM confirm 56.1
CN(C)Cc1c(O)ccc2c1O/C(=C\C=C\c1ccccc1)C2=O	MCL1-BIM inh 76 (no result: Bim-Mcl-1) | BCLXL inh confirm 85 | MCL1 BIM confirm 91
CCOc1ccc(S(=O)(=O)N2CCCCC2)cc1NC(=O)Cc1ccsc1	none (no result: Mcl1 Bid PPI, Mcl1-Noxa inh, 14-3-3 Bad inh, eIF4E-4G inh, Bim-Mcl-1)
O=C(O)c1ccc(-n2cccc2/C=N\NC(=O)c2cc3cc(Br)ccc3o2)cc1	Mcl1-Noxa inh 92, MCL1-BIM inh 62, 14-3-3 Bad inh 80 (no result: Bim-Mcl-1) | BCLXL inh confirm inactive | MCL1 BIM confirm 57
COc1ccc(OC)c2c1C(=O)c1ccccc1C2=O	MCL1-BIM inh active | BCLXL inh confirm active | MCL1 BIM confirm active
COc1ccc(N2C3=C(CC4=C2CCCC4=O)C(=O)CCC3)cc1	MCL1-BIM inh 77.3 | BCLXL inh confirm 32.1 | MCL1 BIM confirm inactive
CCCCN(C(=O)c1cc(-c2ccco2)nc2ccccc12)c1c(N)n(CCCC)c(=O)[nH]c1=O	MCL1-BIM inh 45.1 (no result: Mcl1 Bid PPI, Mcl1-Noxa inh, 14-3-3 Bad inh, eIF4E-4G inh, Bim-Mcl-1) | BCLXL inh confirm inactive | MCL1 BIM confirm inactive
C/C(N)=C(/C#N)C(=O)CSc1nnc(NC(C)C)s1	MCL1-BIM inh 51 | BCLXL inh confirm inactive | MCL1 BIM confirm 78
COc1cnn(Cc2ccccc2)c(=O)c1SCc1ccccc1	none
CCCC(C)CO (configuration not stated)	none (no result: Mcl1 Bid PPI, Mcl1-Noxa inh, 14-3-3 Bad inh, eIF4E-4G inh, Bim-Mcl-1)
O=C1CSC(=Nc2ccccc2)N1Cc1ccccc1	none
CC(C)(O)C#Cc1ccc(C(=O)NC2CCCCC2)s1	none
O=C(OCC(=O)N1CCN(C(=O)c2ccco2)CC1)c1cc(-c2ccco2)nc2ccccc12	Mcl1-Noxa inh 99.0, MCL1-BIM inh 82.4 | BCLXL inh confirm inactive | MCL1 BIM confirm 72.7

High-throughput results deposited in PubChem by several laboratories.
